Compound activity (PubChem)
TROY signal inh – inhibitors of TROY-driven NF-kB signaling, primary screen, Q293 LMP1-TROYcd cells, NF-kB luciferase, uHTS; Q293 LMP1-TROYcd NF-kB luciferase reporter, 4 h; inhibition, % at 10 µM; AID 1347056, 2019; hit rate 0.98% among 360,000;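 active = compounds whose plate-normalised and pattern-corrected inhibition of the luciferase reporter signal at the single screening dose is 50% or more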
HSF-1 act – HSF-1 activators, primary screen, NIH3T3-HGL cells, MG132 stress, luminescence, single point | NIH3T3-HGL HSF-1 luciferase reporter, 8 h; 100% = twice DMSO control signal | activation, % at 9 µM | hit rate 1.7% among 300,000;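 active = mean replicate activation of at least 50% with a set share of replicates each reaching 50%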;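 also: 0% = median of the neutral control wells and 100% = twice that signal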
HSF1 inh – HSF1 inhibitors in luciferase reporter cells, primary screen, cell-based, NIH3T3, luminescence; NIH3T3-HGL HSE-luciferase, MG132-induced, luminescence 8 h; hits give low values; activity change, negative = inhibition, % at 7.5 µM (by protocol); hit rate 0.77% among 300,000; AID 2098, 2009;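 active = more than half of replicate wells show activity change below -50%, luminescence cut by over half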;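 also: luciferase reports HSF-1 transcriptional activity via heat shock element; 0% = median of DMSO wells and -100% = zero luminescence signal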
EBV LMP1 NFkB – EBV LMP1-driven NF-kappaB luciferase reporter inhibitors, primary screen, cell-based, luminescence, single point; LMP1-induced NF-kappaB luciferase reporter cells; inhibition, % at 12.5 µM; hit rate 0.69% among 350,000; AID 504558, 2011; in the data active = inhibition above about 41%;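 also: 0% = neutral control wells and 100% = reference inhibitor control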
HSP90 inh – HSP90 inhibitors, primary screen, cell lysate, luminescence; Heat shock protein HSP 90 (rabbit reticulocyte lysate; luciferase refolding); AID 1789, 2009; inhibition, % at 5.6 µM; Rabbit reticulocyte lysate, luciferase refolding luminescence, 3 h; hit rate 0.91% among 290,000;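 active = inhibition above the screen-wide mean plus 3 SD, computed separately per campaign, cut at about 16% in these data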;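 also: 0% = DMSO wells and 100% = 60 µM geldanamycin wells; inhibitors lower the luminescence because luciferase stays unfolded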
TWEAK Fn14 block – inhibitors of TWEAK-Fn14 signaling, primary screen, luciferase reporter cells, uHTS. hit rate 2% among 360,000. inhibition, % at 10 µM. TWEAK-stimulated Fn14 reporter cells, luciferase luminescence, 8 h; in the data active = inhibition above about 50%
The depositor's hits bear a star; . = not tested or not shown. Sampled rows, rich in hits. Any-hit rate of the full collection: about 4.7%.

SMILES	TROY signal inh	HSF-1 act	HSF1 inh	EBV LMP1 NFkB	HSP90 inh	TWEAK Fn14 block
C=CCOc1cccn2c(N(C=O)Cc3ccccc3)c(CC)nc12	2.4	.	.	.	.	2.1
Fc1cccc(Cc2c(C3CCCCC3)nc3c4ccccc4ccn23)c1	-71.2	.	.	.	.	-22.6
O=C(O)c1cccc(N2C(=O)/C(=C/c3ccc([N+](=O)[O-])cc3)C=C2c2ccccc2)c1	-12.5	-74.3	-71.7*	-9.3	13.6	51.8*
c1cn2c(-c3ccc(N4CCOCC4)cc3)cncc2n1	9.7	.	.	.	.	-4.4
O=C(N/N=C/C=C/c1ccco1)c1ccccc1Cl	6.8	68.8*	42.4	-9.3	3.2	4.6
CN(C)S(=O)(=O)c1ccc(C(=O)Nc2nc(-c3cccs3)cs2)cc1	54.7*	9.5	4.5	-2.9	4.8	55.9*
CC(C)(C)OC(=O)NCCCCCNC(=O)c1nc[nH]c1C(=O)NCCCCCNC(=O)OC(C)(C)C	58.0*	.	.	14.9	.	65.0*
CC1CCCCN1C(=O)c1cc(-c2ccc(Cl)c(Cl)c2)on1 (stereo not given)	-7.8	57.1*	35.9	-54.4	5.5	-10.3
Cc1[nH]n(-c2nc(-c3ccc(Cl)cc3)cs2)c(=O)c1N=Nc1ccc(O)cc1	40.6	9.4	21.2	-41.9	5.4	87.7*
Cc1nc(C)n(C(C)CNC(=O)c2ccco2)n1 (stereo not given)	-13.4	-16.8	-0.7	44.6*	1.2	8.5
C[C@H](NC(=O)C1CCN(S(=O)(=O)c2ccccc2)CC1)C(=O)NCc1ccncc1	3.2	.	.	3.7	.	-7.6
CCc1nc2c(OCc3c(C)noc3C)cccn2c1N(C)C(=O)c1ccccc1F	11.2	.	.	.	.	0.7
O=C(c1ccc(S(=O)(=O)Cc2cc(F)ccc2F)c([N+](=O)[O-])c1)N1CCOCC1	5.2	.	.	3.7	.	43.4
CC(=O)Nc1ccc(S(=O)(=O)N(C)CC(=O)N/N=C/c2ccc(C(=O)O)cc2)cc1	11.7	28.0	4.8	3.7	-3.6	1.8
CN(CC(=O)Nc1ccc(N2CCOCC2)cc1)Cc1c(O)ccc2ccccc12	50.1*	198.4*	160.0	-1.5	-5.6	34.2
COc1ccccc1/C=C/C(=O)c1c2c(c(C)[nH]c1=O)CCCC2	35.4	-6.7	-3.7	14.9	-1.6	85.5*
Cc1cccc(OCC(=O)Nc2cccc(C(=O)NCC(C)C)c2)c1	-6.8	-85.3	-80.6*	8.6	-1.8	13.3
Cc1cc(=O)c2c(o1)C(=O)c1occc1C2=O	10.6	.	.	-11.5	.	27.9
Cc1ccc(S(=O)(=O)c2c(N)n(CCC(C)C)c3nc4ccccc4nc23)cc1	73.3*	108.8*	53.2	-12.0	3.4	44.3
CCN(CC)c1ccc(C(=O)OCC(=O)Nc2sccc2C#N)cc1	-78.4	57.9*	12.5	-39.0	-2.3	2.1
C=C(NC(=O)C(=C)NC(=O)c1csc(C2=NC3c4csc(n4)C4NC(=O)c5csc(n5)C(C(C)(O)C(C)O)NC(=O)C5CSC(=N5)/C(=C/C)NC(=O)C(C(C)O)NC(=O)c5csc(n5)C3(CC2)NC(=O)C(C)NC(=O)C(=C)NC(=O)C(=C)NC(=O)C(C(C)C)NC2C=Cc3c(C(C)O)cc(nc3C2O)C(=O)OC4C)n1)C(N)=O (stereo not given)	-9.1	-35.6	-35.6	64.8*	.	5.8
O=C(NC1CCCCC1)c1nc(C2CCNCC2)oc1-c1ccccc1	12.3	.	.	.	.	-7.9
CCOC(=O)c1ccc(OS(=O)(=O)c2ccccc2)c(OC)c1	-61.3	62.8*	24.9	-30.6	-3.1	-20.7
COc1ccc(-n2cc(CNCCc3nc(C)cc(C)n3)c(-c3ccccc3Cl)n2)cc1	-4.1	32.4	12.0	11.4	-1.4	-2.4
COc1cc(/C=N/NC(=O)c2cc(C34CC5CC(CC(C5)C3)C4)[nH]n2)ccc1O	-1.2	-8.9	-6.6	81.1*	6.2	-49.2
COc1ccc(/C=N/NC(=O)c2nc(-c3ccccc3)cc(-c3ccccc3)n2)cc1O	-30.6	-9.8	-6.0	-11.9	3.2	53.9*
CC(C)OC(=O)N(C)C[C@@H]1OCc2cnnn2CCCC(=O)N([C@H](C)CO)C[C@H]1C	5.9	.	.	2.7	.	13.5
CCC(=O)N1CCCC1(C)C(=O)NCc1ccc(SC)cc1 (stereo not given)	5.2	.	.	.	.	1.3
COc1ccc(NC(=O)c2cnc(C)cn2)cc1-n1cnnn1	-13.4	-69.0	-59.7*	-1.5	-0.1	-4.8
